We go through 13 molecules from PubChem BioAssay.

The nature of test [1]: sensitizers of A549 cells to miR-34 induction, primary screen, imaging, A549 dox-inducible miR-34, nuclei and caspase counts (AID 1347080;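 active = compounds whose cell count with miR-34 switched on is under 0.7 times the count with it off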). The conditions noted are these: A549 miR-34 inducible, Hoechst nuclei count, 48 h.
Test [2] can be described thus: inhibitors of Cryptococcus chitosan production, flow cytometry, Cibacron Brilliant Red staining (AID 1347148).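 Note: compound exposure lasted three days at 37 degrees C.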 The conditions noted are these: Cryptococcus neoformans chitosan, stronger effect = lower value; at 10 µM unless noted. In general terms: A flow cytometer gives signals particle by particle.
Setting [3] is: stronger effect = lower value, cell number ratio, induced over uninduced.
The mark [4] stands for this setting: measured here: relative caspase fold change +Dox/-Dox.
Setting [5] is: measured here: total cells with miR-34 induction, stronger effect = lower value.
Where [6] appears, read: measured here: total cells without miR-34 induction.

Activity calls are given as the source filed them. Unless noted, the rule behind the calls is not given here. Peptide text beside a SMILES is read from it. * marks the point of attachment. Cbz = O=C(OCc1ccccc1)*

As to `CSCC[C@H](NC(=O)[C@H](Cc1ccccc1)NC[C@@H](NC[C@@H](N)CS)C(C)C)C(=O)O`, the values for the fold change in test [1] (setting [3]) and in test [1] (setting [4]) were 0.931 (inactive) and 1.07, respectively. Also, the results for the cell count in test [1] (setting [5]) and in test [1] (setting [6]) were 6180 and 6640, respectively. For the same molecule, in test [2], the fold fluorescence was 4.75 [at 106.2 µM] (inactive).

For `CCCCC/C=C\C\C=C/C=C/C=C/[C@@H](SC[C@H](N)C(=O)NCC(=O)O)[C@@H](O)CCCC(=O)O`, the figures for the fold change in test [1] (setting [3]) and in test [1] (setting [4]) were 0.978 (inactive) and 1.35, respectively. Besides, the cell count in test [1] (setting [5]) came to 5990; in test [1] (setting [6]), 6130. The fold fluorescence in test [2] was 3.83 [at 1 µM] (inactive).

For the molecule `CCC(C)[C@H](NS(=O)(=O)c1cccc2ccccc12)C(=O)N[C@H](C=O)Cc1c[nH]c2ccccc12` (stereo not given in full), the fold change in test [1] (setting [3]) was 0.877 (inactive); in test [1] (setting [4]), 1.24. The figures for the cell count in test [1] (setting [5]) and in test [1] (setting [6]) were 2990 and 3410, respectively. The fold fluorescence in test [2] is 3.23 [at 101.7 µM] (inactive).

With `C[C@H]([C@H](C)N1CC(=O)NC(=O)C1)N1CC(=O)NC(=O)C1`, the fold change in test [1] (setting [3]) is 0.938 (inactive); in test [1] (setting [4]), 0.644. The cell count was 1940 in test [1] (setting [5]) and 2070 in test [1] (setting [6]). The fold fluorescence in test [2] was 4.39 [at 177.1 µM] (inactive).

For the molecule `NC(=NCc1ccc(Cl)cc1Cl)NC(=O)c1nc(Cl)c(N)nc1N`, the fold change is 1.01 (inactive) in test [1] (setting [3]) and 0.617 in test [1] (setting [4]). For the same molecule, the cell count was determined as 1450 in test [1] (setting [5]) and 1430 in test [1] (setting [6]). Besides, the fold fluorescence in test [2] was 10.2 [at 117.6 µM] (inactive).

With `CCCCC[C@H](O)CC(=O)CCc1ccc(O)c(OC)c1`, the fold change in test [1] (setting [3]) was 0.985 (inactive); in test [1] (setting [4]), 0.961. For the same molecule, the cell count in test [1] (setting [5]) is 5360; in test [1] (setting [6]) it was 5440. Also, the fold fluorescence in test [2] is 5.62 [at 169.8 µM] (inactive).

As for `N#C/C(=C/c1ccc(O)c(O)c1)C(=O)OC/C=C/c1ccccc1`, the figures for the fold change in test [1] (setting [3]) and in test [1] (setting [4]) were 1.11 (inactive) and 1.47, respectively. The values for the cell count in test [1] (setting [5]) and in test [1] (setting [6]) were 4460 and 4020, respectively. Further, the fold fluorescence in test [2] is 10.2 [at 155.6 µM] (inactive).

With `CCCCCCCC/C=C\CCCCCCCC(=O)OC[C@H](CO)OC(=O)CCCCCCC/C=C\CCCCCCCC`, the fold change in test [1] (setting [3]) is 1.03 (inactive); in test [1] (setting [4]), 0.954. The cell count in test [1] (setting [5]) was 5310; in test [1] (setting [6]), 5170. In test [2], the fold fluorescence is 4.1 (inactive).

`CC(=O)N[C@@H](CC(C)C)C(=O)N[C@@H](CC(C)C)C(=O)N[C@H](C=O)CCCN=C(N)N`: the fold change in test [1] (setting [3]) is 0.979 (inactive); in test [1] (setting [4]), 0.761. Moreover, the figures for the cell count in test [1] (setting [5]) and in test [1] (setting [6]) were 5980 and 6110, respectively. Further, the fold fluorescence in test [2] is 4.98 [at 117.2 µM] (inactive).

On to `CCCCC[C@@H](O)/C=C/[C@H]1[C@H](C/C=C\CCCC(=O)O)[C@H](O)C[C@@H]1O`, for which the fold change is 1.15 (inactive) in test [1] (setting [3]) and 0.636 in test [1] (setting [4]). Moreover, the cell count was determined as 6980 in test [1] (setting [5]) and 6050 in test [1] (setting [6]). Also, the fold fluorescence in test [2] is 3.65 (inactive).

Consider `Nc1ncnc2c1nc(Br)n2C1O[C@H]2COP(=O)(O)O[C@@H]2[C@@H]1O` (stereo not given in full), for which the values for the fold change in test [1] (setting [3]) and in test [1] (setting [4]) were 0.835 (inactive) and 1.27, respectively. For the same molecule, the figures for the cell count in test [1] (setting [5]) and in test [1] (setting [6]) were 4570 and 5470, respectively. In addition, the fold fluorescence in test [2] is 3.88 [at 122.5 µM] (inactive).

Take `O=C[C@@H]1CCCN1C(=O)[C@@H]1CCCN1C(=O)OCc1ccccc1` (Cbz-Pro-Pro-aldehyde): the values for the fold change in test [1] (setting [3]) and in test [1] (setting [4]) were 0.854 (inactive) and 1.14, respectively. For the same molecule, the cell count in test [1] (setting [5]) came to 5160; in test [1] (setting [6]) it was 6040. Besides, the fold fluorescence in test [2] was 5.13 [at 151.3 µM] (inactive).

Consider `CCCCCCCCCC(=O)OC[C@H](CO)OC(=O)CCCCCCCCC`, for which the fold change is 0.939 (inactive) in test [1] (setting [3]) and 0.854 in test [1] (setting [4]). Besides, the cell count in test [1] (setting [5]) is 5260; in test [1] (setting [6]), 5600. The fold fluorescence in test [2] is 7.36 (inactive).
